Measurements from PubChem BioAssay AID817 (Emory University Molecular Libraries Screening Center, 2007).
The campaign covered roughly 140,000 compounds. About 300 (0.21%) were called active.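 How the source made its calls: active means z-score above 3 at both the 24 hr and the 30 hr optical density reads; inactive means the rest, inconclusive results apart.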 What follows is part of a selection rich in actives, with near analogues and random picks from the rest.

Experiment: restorers of sdo1-deficient yeast growth – S. cerevisiae, bone marrow failure model, primary screen (AID 817);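 further: z-score against mean and SD of all compound wells on the same plate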
Conditions: S. cerevisiae sdo1-depleted JHY4D growth rescue, at 10 µM, stronger effect = higher value, pdr5 snq2 efflux-pump mutant strain
[1] = OD600, measured here: growth rescue at 24 h

SMILES	z-score (OD600 30 h)	z-score [1]
Cc1ccc(Nc2ccc(C(N)=O)cc2[N+](=O)[O-])cc1	0.35 (inactive)	0.28
Cc1cc(C(=O)NNC(=S)NC(C)c2ccccc2)cs1 (configuration not stated)	0.17 (inactive)	-0.18
Cc1[nH]c2ccccc2c1C(=O)CSCC(=O)O	10.5 (active)	8.73
NS(=O)(=O)c1cc(C(=O)NCCOc2ccccc2)c(Cl)cc1Cl	-0.22 (inactive)	-0.02
Clc1cccc(CN2COc3c(cc(Cl)c4cccnc34)C2)c1	-1.42 (inactive)	1.02
CN1CCN(C(=O)/C(=C\c2cccs2)NC(=O)c2cccs2)CC1	0.48 (inactive)	0.2
Cc1ccc2[nH]c(C(=O)O)c(NC(=O)c3ccccc3[N+](=O)[O-])c2c1	1.28 (inactive)	1.83
Cc1ccc(C(=O)c2ccc(N3CCN(C)CC3)c([N+](=O)[O-])c2)cc1	1.82 (inactive)	1.21
CCN(CC)c1ccc(C(=O)N/N=C(\C)c2cccc(OC)c2)cc1	0.86 (inactive)	0.18
COc1ccc(NC(=O)CC2C(=O)OCC3CCCCN32)cc1Cl (configuration not stated)	0.14 (inactive)	-0.04
C=CCc1ccccc1OCC(=O)N/N=C/c1ccccc1OCC	0.63 (inactive)	0.43
CC(=O)c1cc(-c2ccccc2)n(CCC(=O)NC2CCCCCC2)c1C	-1.63 (inactive)	-1.27
CCOC(=O)C1=C(C)Nc2nc3ccccc3n2C1c1cccs1 (configuration not stated)	-0.33 (inactive)	0.25
COC(=O)c1ccc(NC(=O)CSc2nncc3ccc(OC)c(OC)c23)cc1	-1.41 (inactive)	-0.89
CCCCC(NS(=O)(=O)c1ccc(C)cc1)C(=O)Oc1ccc2c3c(c(=O)oc2c1)CCC3 (configuration not stated)	3.73 (inactive)	0.78
COCCOC(=O)c1c(C)oc2cc(Br)c(OCC(N)=O)cc12	0.6 (inactive)	0.18
Cc1[nH]c2ccccc2c1/C=N/NC(=O)CNC(=O)c1ccc2c(c1)OCO2	1.92 (inactive)	3.35
Cc1sc2ncnc(Sc3nc4ccccc4s3)c2c1C	0.02 (inactive)	-0.34
Cc1cccc(N=C2NN=C(c3c[nH]c4ccccc34)CS2)c1	-1 (inactive)	-0.78
COCCn1c(=O)[nH]c(=O)c2cc(C(=O)c3cc(OC)ccc3O)cnc21	0.16 (inactive)	0.23
CC(C)CCNC(=O)c1cccnc1Sc1ccccc1	0.7 (inactive)	0.32
CCc1ccccc1NC(=O)CN(C)C(=O)COc1ccc(C)nc1[N+](=O)[O-]	-0.39 (inactive)	-0.24
CCN(C(=O)COc1cccnc1[N+](=O)[O-])C1CCS(=O)(=O)C1 (configuration not stated)	0.14 (inactive)	0.45
O=C(NC(=S)N1CCN(Cc2ccccc2)CC1)c1ccccc1	0.36 (inactive)	0.18
COc1cc(OC)nc(S(C)(=O)=O)n1	3.91 (active)	4.26
O=C(COC(=O)c1ccc(Oc2ccccc2)cc1)Nc1nnc(-c2ccccc2)o1	0.36 (inactive)	-0.67
